Results on 31 compounds are retold here after PubChem BioAssay (EPA / NIEHS).

Each structure is given as a SMILES string. Records with an inconclusive call do not appear. Activity calls are given as the source filed them. Rule for the calls: active = hit-call score of the fitted dose curve at least 0.9, where 1 is the maximum; inconclusive = response in the unintended direction; inactive = score below 0.9.

What is called AC50 is the concentration at which the activity in the assay is half-maximal.

Estrogen receptor (Homo sapiens), sequence (P03372 whole entry, looked up, the tested form may be a part): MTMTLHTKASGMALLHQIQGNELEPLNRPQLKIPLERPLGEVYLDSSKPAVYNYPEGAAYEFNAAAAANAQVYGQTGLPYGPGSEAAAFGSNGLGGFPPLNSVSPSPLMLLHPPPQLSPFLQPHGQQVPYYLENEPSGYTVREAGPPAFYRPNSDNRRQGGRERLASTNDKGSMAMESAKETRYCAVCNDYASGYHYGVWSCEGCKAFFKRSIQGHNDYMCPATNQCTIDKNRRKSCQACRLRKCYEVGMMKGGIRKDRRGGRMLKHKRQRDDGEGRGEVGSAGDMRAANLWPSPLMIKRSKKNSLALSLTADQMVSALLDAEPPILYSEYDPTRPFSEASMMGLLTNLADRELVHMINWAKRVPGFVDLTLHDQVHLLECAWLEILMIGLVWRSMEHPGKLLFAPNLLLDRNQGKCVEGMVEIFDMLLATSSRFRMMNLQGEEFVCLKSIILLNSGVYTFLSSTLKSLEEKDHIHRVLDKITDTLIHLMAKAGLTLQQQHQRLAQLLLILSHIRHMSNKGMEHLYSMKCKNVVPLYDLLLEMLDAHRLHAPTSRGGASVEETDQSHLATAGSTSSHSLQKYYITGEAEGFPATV

The target of this assay is Estrogen receptor (Homo sapiens) (UniProt P03372). As to the kind of experiment: OT_ER_ERaERa_0480: Odyssey Thera (OT) 8-hour HEK293T Protein-Complementation Assay for Estrogen Receptor-alpha/-alpha Homodimer (AID 2283351).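 Note: rise in fluorescence from reassembled reporter fragments on ERα LBD homodimer in nucleus or whole cell.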 The method, boiled down:
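Binding reporter in which dimerisation of ERα LBD (aa 310-547) fusions reconstitutes a fluorescent reporter in HEK293T cells. Compounds incubated 8 h; mean fluorescence intensity increase versus DMSO scored.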
As for `[Na+]`, the result was inactive.
Regarding `CN(C)C(=O)Nc1ccccc1`, the compound was called inactive.
For `CC1=CCC(C(C)(C)O)CC1` (stereo unspecified), the call was inactive.
On to `COC(=O)c1cccc(C(=O)OC)c1`, for which the outcome was inactive.
Turning to `CC(=O)c1ccc(O)cc1`, the compound was called inactive.
On to `CC(C)(C)C1CCC(O)CC1` (stereo unspecified), for which the compound was called inactive.
Consider `CCC(C)(CCCC(C)C)OC(C)=O` (stereo unspecified), for which the result was inactive.
For the compound `CCCO`, the result was inactive.
Still for that read-out and setting: then `C=CC(C)CCCC(C)(C)O` (stereo unspecified), with “inactive”; and `FC(F)(F)c1ccc(Cl)c(Cl)c1`, with “inactive”.
For `CC(=O)C1=C(C)[C@@H]2C[C@@]3(C1)[C@H](C)CC[C@H]3C2(C)C`, the half-maximal activity concentration (AC50) is 21.6 µM (active).
`CCCCC(CC)COCCO` (stereo unspecified): the call was inactive.
As to `c1ccc(Cc2ccccc2)cc1`, the outcome was inactive.
For the compound `CCCCCCCCCO`, the compound was called inactive.
On to `CCCCN(CCCC)CCCCCCN(CCCC)CCCC`, for which the compound was called inactive.
Turning to `CN(C)C`, the result was inactive.
In the case of `CCCC1CCC(=O)CC1`, the compound was called inactive.
`CC(CCO)CC(C)(C)C` (stereo unspecified): the compound was classed as inactive.
In the case of `OC[C@H]1O[C@@H](O[C@H]2[C@H](O)[C@@H](O)[C@H](O)O[C@@H]2CO)[C@H](O)[C@@H](O)[C@H]1O`, the compound was classed as inactive.
On the same count and under the same terms, then `COC(=O)c1ccc(C(=O)OC)cc1`, with “inactive”; and `CCCCCCCCCCOC(=O)c1ccccc1C(=O)OCCCCCCCC`, with “inactive”; and `CC(C)N(c1ccccc1)C(C)C`, with “inactive”.
For the compound `COc1ccc2[nH]cc(CCNC(C)=O)c2c1`, the compound was classed as inactive.
Same read-out and setting: next, `CCCC(O)C(CC)CO` (stereo unspecified): “inactive”; `CCCO[Si](OCCC)(OCCC)OCCC`: “inactive”; `CC1COC(=O)O1` (stereo unspecified): “inactive”.
The same measure, in the same setting: next, `CCCCOCCOCCO`: “inactive”; `CCC(C)COC(=O)CC(C)C` (stereo unspecified): “inactive”; `C=CCCCCCCCCC(=O)OCC`: “inactive”.
In the case of `CCCCCCCCCCCCN1CCOCC1`, the compound was called inactive.
Take `O=C(OCc1ccccc1)c1ccccc1O`: the AC50 is 63 µM (active).
